# Measured values from article PMC7862700, “An all-to-all approach to the identification of sequence-specific readers for epigenetic DNA modifications on cytosine”.
# Legend:
# Assay in all cases: DAPPL (digital affinity profiling via proximity ligation, sequencing); 10 mM Tris-HCl pH 7.5, 50 mM NaCl, 1 mM DTT, 4% glycerol, room temperature, 30 min; GST-TFs on glutathione beads, 16-mer random dsDNA library, 0.1% formaldehyde crosslink after washing; high values mean tight binding
# FEV = biological target: T1, FEV (Homo sapiens, UniProt Q99581 1-238); settings: protein: recombinant; tags: N-terminal GST; dsDNA, one strand shown
# T1 sequence: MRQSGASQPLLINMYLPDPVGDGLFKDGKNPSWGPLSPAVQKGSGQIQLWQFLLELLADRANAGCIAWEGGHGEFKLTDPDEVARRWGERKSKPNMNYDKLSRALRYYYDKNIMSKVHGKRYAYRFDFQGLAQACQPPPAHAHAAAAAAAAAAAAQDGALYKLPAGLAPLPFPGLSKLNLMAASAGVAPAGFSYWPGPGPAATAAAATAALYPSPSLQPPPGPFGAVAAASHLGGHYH
# Method in brief: (§1)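 Binding signal is defined as a hexamer's read frequency for one factor over its frequency for the tag-only sample. To obtain reads, GST-fused human transcription factors were expressed in yeast, captured on glutathione beads, barcoded with DNA and pooled with that sample. Pools met 200 nmole of a 16-mer random double-stranded DNA library in Tris/NaCl/DTT/glycerol buffer for 30 min at room temperature before washing, 0.1% formaldehyde crosslinking, proximity ligation (BsaI/T4 ligase, 1 h, 37 °C), PCR and Illumina NextSeq500 sequencing.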
# ETV5 = ETV5 (Homo sapiens, UniProt P41161 1-510); settings: protein: recombinant; tags: N-terminal GST; dsDNA, one strand shown
# Method in brief: as §1
# HSF1 = HSF1 (Homo sapiens, UniProt Q00613 1-529); settings: protein: recombinant; tags: N-terminal GST; chain copies: 3; dsDNA, one strand shown
# Method in brief: as §1
# SPIC = biological target: T2, SPIC (Homo sapiens, UniProt Q8N5J4 1-248); settings: protein: recombinant; tags: N-terminal GST; dsDNA, one strand shown
# T2 sequence: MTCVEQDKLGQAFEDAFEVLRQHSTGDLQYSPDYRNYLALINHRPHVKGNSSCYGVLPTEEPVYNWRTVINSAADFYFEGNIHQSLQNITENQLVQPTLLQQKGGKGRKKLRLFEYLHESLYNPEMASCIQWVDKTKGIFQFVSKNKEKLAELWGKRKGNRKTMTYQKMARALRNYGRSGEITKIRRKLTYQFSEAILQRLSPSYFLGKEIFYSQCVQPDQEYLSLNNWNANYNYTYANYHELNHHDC
# Method in brief: as §1
# ELF4 = ELF4 (Homo sapiens, UniProt Q99607 1-663); settings: protein: recombinant; tags: N-terminal GST; dsDNA, one strand shown
# Method in brief: as §1
# ELK4 = biological target: T3, ELK4 (Homo sapiens, UniProt P28324-2 1-405); settings: protein: recombinant; tags: N-terminal GST; dsDNA, one strand shown
# T3 sequence: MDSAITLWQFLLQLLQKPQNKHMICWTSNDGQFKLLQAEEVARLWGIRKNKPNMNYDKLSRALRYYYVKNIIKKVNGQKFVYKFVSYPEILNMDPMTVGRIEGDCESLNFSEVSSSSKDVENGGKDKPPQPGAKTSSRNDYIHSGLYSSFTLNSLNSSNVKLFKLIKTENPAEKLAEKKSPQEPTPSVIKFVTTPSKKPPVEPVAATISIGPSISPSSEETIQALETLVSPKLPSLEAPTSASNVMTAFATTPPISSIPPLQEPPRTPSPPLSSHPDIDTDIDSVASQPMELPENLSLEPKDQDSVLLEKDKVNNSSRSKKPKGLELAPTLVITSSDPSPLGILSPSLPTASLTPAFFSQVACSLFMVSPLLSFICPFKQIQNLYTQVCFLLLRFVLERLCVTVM
# Method in brief: as §1
# ETV2 = biological target: T4, ETV2 (Homo sapiens, UniProt O00321 1-342); settings: protein: recombinant; tags: N-terminal GST; dsDNA, one strand shown
# T4 sequence: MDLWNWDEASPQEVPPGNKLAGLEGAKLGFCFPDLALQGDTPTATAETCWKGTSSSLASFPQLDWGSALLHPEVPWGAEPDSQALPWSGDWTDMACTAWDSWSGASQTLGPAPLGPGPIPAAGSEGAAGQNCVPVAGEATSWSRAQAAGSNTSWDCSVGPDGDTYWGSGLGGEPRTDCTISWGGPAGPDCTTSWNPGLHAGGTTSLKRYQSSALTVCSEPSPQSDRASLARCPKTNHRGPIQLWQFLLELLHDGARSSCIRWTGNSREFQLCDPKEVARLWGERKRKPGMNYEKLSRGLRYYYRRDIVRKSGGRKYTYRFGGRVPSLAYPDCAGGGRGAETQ
# Method in brief: as §1
# ELF3 = biological target: T5, ELF3 (Homo sapiens, UniProt P78545 1-371); settings: protein: recombinant; tags: N-terminal GST; dsDNA, one strand shown
# T5 sequence: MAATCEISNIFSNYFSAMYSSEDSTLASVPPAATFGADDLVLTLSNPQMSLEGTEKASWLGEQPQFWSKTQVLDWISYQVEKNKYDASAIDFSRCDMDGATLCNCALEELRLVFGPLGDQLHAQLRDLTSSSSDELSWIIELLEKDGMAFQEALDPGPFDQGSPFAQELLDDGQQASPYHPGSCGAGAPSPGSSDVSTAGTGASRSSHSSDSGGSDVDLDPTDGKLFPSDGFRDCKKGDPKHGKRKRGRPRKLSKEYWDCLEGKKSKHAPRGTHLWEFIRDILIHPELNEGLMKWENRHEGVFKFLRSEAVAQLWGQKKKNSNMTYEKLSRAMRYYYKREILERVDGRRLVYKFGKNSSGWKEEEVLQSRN
# Method in brief: as §1
# CRX = CRX (Homo sapiens, UniProt O43186 1-299); settings: protein: recombinant; tags: N-terminal GST; dsDNA, one strand shown
# Method in brief: as §1
# ETV1 = ETV1 (Homo sapiens, UniProt P50549 1-477); settings: protein: recombinant; tags: N-terminal GST; dsDNA, one strand shown
# Method in brief: as §1
# ERF = biological target: T6, ERF (Homo sapiens, UniProt P50548 1-548); settings: protein: recombinant; tags: N-terminal GST; dsDNA, one strand shown
# T6 sequence: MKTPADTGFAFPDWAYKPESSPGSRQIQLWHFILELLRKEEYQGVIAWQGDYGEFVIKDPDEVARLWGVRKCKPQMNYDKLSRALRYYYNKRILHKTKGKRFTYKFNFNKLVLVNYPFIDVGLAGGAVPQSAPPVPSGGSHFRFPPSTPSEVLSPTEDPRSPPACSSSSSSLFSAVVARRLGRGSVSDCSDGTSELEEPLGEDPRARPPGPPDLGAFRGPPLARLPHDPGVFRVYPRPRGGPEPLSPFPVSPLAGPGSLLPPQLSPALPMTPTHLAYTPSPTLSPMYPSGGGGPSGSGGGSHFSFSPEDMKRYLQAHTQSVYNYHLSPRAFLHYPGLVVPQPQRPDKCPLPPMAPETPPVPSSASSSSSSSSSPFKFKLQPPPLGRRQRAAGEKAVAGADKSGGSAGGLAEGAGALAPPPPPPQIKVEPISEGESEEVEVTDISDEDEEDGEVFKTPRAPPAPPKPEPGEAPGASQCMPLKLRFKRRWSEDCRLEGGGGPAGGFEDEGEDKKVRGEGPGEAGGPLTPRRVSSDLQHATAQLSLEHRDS
# Method in brief: as §1
# ETV3L = biological target: T7, ETV3L (Homo sapiens, UniProt Q6ZN32 1-361); settings: protein: recombinant; tags: N-terminal GST; dsDNA, one strand shown
# T7 sequence: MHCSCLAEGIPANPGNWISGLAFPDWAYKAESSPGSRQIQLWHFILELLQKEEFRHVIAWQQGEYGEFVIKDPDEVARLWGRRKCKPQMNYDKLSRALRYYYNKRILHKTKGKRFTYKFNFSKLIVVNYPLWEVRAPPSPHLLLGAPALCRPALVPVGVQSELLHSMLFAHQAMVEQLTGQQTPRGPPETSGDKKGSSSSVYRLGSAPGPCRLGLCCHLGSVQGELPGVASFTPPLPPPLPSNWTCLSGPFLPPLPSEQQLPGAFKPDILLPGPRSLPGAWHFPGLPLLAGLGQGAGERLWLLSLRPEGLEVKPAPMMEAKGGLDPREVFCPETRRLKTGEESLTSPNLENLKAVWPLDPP
# Method in brief: as §1
# ETS2 = biological target: T8, ETS2 (Homo sapiens, UniProt P15036 1-469); settings: protein: recombinant; tags: N-terminal GST; dsDNA, one strand shown
# T8 sequence: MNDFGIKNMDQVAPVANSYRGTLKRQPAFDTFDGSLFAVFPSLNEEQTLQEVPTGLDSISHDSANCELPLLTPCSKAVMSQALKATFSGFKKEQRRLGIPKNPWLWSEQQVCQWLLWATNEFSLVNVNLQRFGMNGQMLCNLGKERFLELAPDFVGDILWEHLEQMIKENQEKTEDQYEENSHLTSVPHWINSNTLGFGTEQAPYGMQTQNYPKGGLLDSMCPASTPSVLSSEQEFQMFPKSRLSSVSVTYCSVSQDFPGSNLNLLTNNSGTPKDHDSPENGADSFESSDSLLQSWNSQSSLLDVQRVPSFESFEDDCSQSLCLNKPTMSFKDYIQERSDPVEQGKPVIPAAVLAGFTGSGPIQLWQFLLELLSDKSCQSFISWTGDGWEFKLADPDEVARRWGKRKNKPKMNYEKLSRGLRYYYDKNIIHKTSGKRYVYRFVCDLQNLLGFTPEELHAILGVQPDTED
# Method in brief: as §1
# SPDEF = biological target: T9, SPDEF (Homo sapiens, UniProt O95238 1-335); settings: protein: recombinant; tags: N-terminal GST; dsDNA, one strand shown
# T9 sequence: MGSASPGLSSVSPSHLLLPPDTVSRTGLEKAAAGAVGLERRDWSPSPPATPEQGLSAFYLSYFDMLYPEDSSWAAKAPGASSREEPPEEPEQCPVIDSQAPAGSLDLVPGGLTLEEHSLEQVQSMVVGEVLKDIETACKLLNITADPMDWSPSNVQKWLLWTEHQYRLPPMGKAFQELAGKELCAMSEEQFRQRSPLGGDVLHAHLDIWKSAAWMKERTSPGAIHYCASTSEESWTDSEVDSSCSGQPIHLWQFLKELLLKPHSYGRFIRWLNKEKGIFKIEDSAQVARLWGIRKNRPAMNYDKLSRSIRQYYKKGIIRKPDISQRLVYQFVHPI
# Method in brief: as §1
# ETV7 = biological target: T10, ETV7 (Homo sapiens, UniProt Q9Y603 1-341); settings: protein: recombinant; tags: N-terminal GST; dsDNA, one strand shown
# T10 sequence: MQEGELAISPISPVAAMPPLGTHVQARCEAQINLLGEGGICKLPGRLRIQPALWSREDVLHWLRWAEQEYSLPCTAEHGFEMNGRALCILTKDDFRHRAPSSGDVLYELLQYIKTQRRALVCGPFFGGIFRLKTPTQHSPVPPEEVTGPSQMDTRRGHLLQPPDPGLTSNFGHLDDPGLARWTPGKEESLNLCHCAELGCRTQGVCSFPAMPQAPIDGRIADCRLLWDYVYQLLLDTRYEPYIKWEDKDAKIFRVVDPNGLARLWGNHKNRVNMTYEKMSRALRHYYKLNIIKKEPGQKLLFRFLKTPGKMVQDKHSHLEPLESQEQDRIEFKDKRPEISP
# Method in brief: as §1
# ELF5 = biological target: T11, ELF5 (Homo sapiens, UniProt Q9UKW6-2 1-255); settings: protein: recombinant; tags: N-terminal GST; dsDNA, one strand shown
# T11 sequence: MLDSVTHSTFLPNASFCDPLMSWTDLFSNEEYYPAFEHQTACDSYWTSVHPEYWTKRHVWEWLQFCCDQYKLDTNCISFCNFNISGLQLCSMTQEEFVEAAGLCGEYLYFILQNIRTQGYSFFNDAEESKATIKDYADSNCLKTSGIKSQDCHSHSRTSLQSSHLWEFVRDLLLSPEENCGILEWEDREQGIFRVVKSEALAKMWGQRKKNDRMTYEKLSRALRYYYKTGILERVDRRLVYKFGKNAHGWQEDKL
# Method in brief: as §1
# ETV3 = biological target: T12, ETV3 (Homo sapiens, UniProt P41162-2 1-143); settings: protein: recombinant; tags: N-terminal GST; dsDNA, one strand shown
# T12 sequence: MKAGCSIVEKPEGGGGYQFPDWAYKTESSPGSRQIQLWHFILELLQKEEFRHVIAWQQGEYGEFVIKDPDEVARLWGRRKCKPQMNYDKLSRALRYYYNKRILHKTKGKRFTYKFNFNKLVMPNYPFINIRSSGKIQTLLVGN
# Method in brief: as §1
# ETV6 = ETV6 (Homo sapiens, UniProt P41212 1-452); settings: protein: recombinant; tags: N-terminal GST; dsDNA, one strand shown
# Method in brief: as §1
# HSF1, sequence (Q00613 whole entry): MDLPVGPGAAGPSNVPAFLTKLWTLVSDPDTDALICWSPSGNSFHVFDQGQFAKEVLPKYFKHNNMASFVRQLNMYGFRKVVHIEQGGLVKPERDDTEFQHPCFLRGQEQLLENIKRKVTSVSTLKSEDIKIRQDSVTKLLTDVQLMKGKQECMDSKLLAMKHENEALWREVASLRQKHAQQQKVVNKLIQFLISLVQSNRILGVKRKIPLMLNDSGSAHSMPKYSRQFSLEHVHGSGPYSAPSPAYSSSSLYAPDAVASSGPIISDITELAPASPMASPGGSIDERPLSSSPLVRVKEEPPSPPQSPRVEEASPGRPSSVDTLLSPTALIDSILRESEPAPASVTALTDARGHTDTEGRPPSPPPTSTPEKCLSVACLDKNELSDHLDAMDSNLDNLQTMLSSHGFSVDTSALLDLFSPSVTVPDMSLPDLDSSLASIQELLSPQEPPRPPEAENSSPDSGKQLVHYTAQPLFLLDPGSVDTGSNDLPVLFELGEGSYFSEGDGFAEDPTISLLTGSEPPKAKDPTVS
# ETV6, sequence (P41212 whole entry): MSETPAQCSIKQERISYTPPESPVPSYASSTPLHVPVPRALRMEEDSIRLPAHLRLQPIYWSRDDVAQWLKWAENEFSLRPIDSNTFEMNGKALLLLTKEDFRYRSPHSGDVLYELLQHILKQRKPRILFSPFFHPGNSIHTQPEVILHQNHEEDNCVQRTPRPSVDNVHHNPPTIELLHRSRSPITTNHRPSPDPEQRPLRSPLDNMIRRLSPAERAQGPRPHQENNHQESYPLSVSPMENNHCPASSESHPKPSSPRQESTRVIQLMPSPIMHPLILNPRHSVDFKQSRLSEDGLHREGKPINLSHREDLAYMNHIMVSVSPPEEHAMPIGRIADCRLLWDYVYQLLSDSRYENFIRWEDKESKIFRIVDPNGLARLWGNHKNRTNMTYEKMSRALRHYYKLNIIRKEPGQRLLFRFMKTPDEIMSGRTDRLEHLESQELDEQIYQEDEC
# ETV1, sequence (P50549 whole entry): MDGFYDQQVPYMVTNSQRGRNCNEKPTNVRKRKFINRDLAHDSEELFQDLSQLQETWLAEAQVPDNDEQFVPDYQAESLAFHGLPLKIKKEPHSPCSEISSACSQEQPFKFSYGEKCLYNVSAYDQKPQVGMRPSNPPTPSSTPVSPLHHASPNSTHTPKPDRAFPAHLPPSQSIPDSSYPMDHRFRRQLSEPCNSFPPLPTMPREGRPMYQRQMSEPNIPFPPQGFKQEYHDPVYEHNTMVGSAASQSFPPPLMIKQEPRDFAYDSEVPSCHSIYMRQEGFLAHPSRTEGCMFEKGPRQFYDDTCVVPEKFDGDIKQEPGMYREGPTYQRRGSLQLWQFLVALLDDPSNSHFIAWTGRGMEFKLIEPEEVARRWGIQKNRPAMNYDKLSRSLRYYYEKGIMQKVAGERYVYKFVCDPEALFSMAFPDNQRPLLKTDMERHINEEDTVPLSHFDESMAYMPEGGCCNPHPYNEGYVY
# ETV5, sequence (P41161 whole entry): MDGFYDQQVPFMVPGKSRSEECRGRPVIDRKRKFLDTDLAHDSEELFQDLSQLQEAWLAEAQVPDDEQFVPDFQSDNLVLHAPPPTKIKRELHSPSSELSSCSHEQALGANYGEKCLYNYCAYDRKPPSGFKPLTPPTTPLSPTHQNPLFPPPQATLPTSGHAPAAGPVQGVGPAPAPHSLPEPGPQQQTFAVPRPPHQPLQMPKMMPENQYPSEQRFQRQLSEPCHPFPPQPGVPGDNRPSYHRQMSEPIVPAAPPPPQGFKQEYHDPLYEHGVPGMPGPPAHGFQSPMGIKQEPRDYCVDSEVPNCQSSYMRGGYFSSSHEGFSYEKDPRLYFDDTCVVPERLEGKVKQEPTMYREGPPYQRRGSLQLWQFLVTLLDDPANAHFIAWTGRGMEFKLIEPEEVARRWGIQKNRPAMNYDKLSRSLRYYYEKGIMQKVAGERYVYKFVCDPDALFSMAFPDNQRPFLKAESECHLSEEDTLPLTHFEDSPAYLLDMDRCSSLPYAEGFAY
# CRX, sequence (O43186 whole entry): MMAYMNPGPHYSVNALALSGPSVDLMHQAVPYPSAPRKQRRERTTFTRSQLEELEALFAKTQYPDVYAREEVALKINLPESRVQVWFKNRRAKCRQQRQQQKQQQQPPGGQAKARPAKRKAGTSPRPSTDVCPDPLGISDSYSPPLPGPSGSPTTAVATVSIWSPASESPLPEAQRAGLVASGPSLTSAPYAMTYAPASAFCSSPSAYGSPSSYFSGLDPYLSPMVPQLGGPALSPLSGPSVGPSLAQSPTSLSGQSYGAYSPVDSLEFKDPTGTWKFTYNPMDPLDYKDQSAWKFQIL
# ELF4, sequence (Q99607 whole entry): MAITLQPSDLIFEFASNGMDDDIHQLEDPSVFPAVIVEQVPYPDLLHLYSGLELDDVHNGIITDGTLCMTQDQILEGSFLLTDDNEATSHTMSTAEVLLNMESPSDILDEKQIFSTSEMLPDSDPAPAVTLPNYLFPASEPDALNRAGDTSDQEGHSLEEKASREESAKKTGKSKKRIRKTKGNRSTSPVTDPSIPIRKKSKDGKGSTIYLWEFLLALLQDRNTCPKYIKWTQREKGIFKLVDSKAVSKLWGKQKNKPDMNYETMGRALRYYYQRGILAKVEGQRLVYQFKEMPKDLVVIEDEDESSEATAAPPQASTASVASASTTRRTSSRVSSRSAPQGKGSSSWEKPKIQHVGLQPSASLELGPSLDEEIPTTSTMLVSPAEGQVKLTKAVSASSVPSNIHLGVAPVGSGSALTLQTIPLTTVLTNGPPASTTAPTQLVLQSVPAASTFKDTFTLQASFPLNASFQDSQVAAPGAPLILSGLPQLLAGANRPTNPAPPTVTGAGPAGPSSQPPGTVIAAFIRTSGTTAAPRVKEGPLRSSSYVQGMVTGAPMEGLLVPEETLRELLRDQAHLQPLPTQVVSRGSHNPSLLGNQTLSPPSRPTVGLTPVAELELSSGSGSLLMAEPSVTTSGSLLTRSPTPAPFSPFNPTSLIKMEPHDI
sequence,measurement,setting,value
CCTATG,binding signal,FEV,"1.17 fold enrichment (6-mer frequency, TF over GST control)"
same,binding signal,ETV5,"1.28 fold enrichment (6-mer frequency, TF over GST control)"
same,binding signal,HSF1,"1.05 fold enrichment (6-mer frequency, TF over GST control)"
same,binding signal,SPIC,"1.1 fold enrichment (6-mer frequency, TF over GST control)"
same,binding signal,ELF4,"1.3 fold enrichment (6-mer frequency, TF over GST control)"
same,binding signal,ELK4,"1.35 fold enrichment (6-mer frequency, TF over GST control)"
same,binding signal,ETV2,"1.25 fold enrichment (6-mer frequency, TF over GST control)"
same,binding signal,ELF3,"1.52 fold enrichment (6-mer frequency, TF over GST control)"
same,binding signal,CRX,"1.02 fold enrichment (6-mer frequency, TF over GST control)"
same,binding signal,ETV1,"1.24 fold enrichment (6-mer frequency, TF over GST control)"
same,binding signal,ERF,"1.11 fold enrichment (6-mer frequency, TF over GST control)"
same,binding signal,ETV3L,"1.21 fold enrichment (6-mer frequency, TF over GST control)"
same,binding signal,ETS2,"1.19 fold enrichment (6-mer frequency, TF over GST control)"
same,binding signal,SPDEF,"1.25 fold enrichment (6-mer frequency, TF over GST control)"
same,binding signal,ETV7,"1.27 fold enrichment (6-mer frequency, TF over GST control)"
same,binding signal,ELF5,"1.16 fold enrichment (6-mer frequency, TF over GST control)"
same,binding signal,ETV3,"1.29 fold enrichment (6-mer frequency, TF over GST control)"
same,binding signal,ETV6,"1.17 fold enrichment (6-mer frequency, TF over GST control)"
